Laboratory results published in PubChem BioAssay (NCATS).
Results filed as inconclusive are left out. Activity calls are given as the source filed them. Calls come from the whole dose curve; as a rule, active = well fitted inhibition curve with a large enough effect; inconclusive = small, poorly fitted or top-dose-only effect; inactive = flat fitted curve, though single readings scatter.

Experiments:
Experiment in all cases: qHTS profiling for inhibitors of Plasmodium falciparum proliferation (AID 504749); note: nearly all actives have a fitted effect of over 60% in size
Conditions in all cases: P. falciparum in erythrocytes, SYBR Green DNA, 72 h; series mostly up to 28.7 µM
AS120 = system: AS120
How it was run: (§1)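 Quantitative HTS: compounds pinned into medium, infected erythrocytes added (0.3% parasitemia, 2.5% hematocrit), 72 h culture at 37 C under 5% CO2. Saponin/Triton lysis with SYBR Green I, overnight RT, then fluorescence read.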

ATS189 = system: ATS189
How it was run: as §1

ATS95 = system: ATS95
How it was run: as §1

CP211 = system: CP211
How it was run: as §1

CP215 = system: CP215
How it was run: as §1

CP238 = system: CP238
How it was run: as §1

CP247 = system: CP247
How it was run: as §1

CP265 = system: CP265
How it was run: as §1

CP269 = system: CP269
How it was run: as §1

CP286 = system: CP286
How it was run: as §1

CP297 = system: CP297
How it was run: as §1

CP315 = system: CP315
How it was run: as §1

CP325 = system: CP325
How it was run: as §1

CP329 = system: CP329
How it was run: as §1

DIV14 = system: DIV14
How it was run: as §1

DIV17 = system: DIV17
How it was run: as §1

HB3 = system: HB3
How it was run: as §1

PC26 = system: PC26
How it was run: as §1

PC49 = system: PC49
How it was run: as §1

TAB113 = system: TAB113
How it was run: as §1

Measured: Potency

CC(C)CN(C[C@@H](OP(=O)(O)O)[C@H](Cc1ccccc1)NC(=O)O[C@@H]1CCOC1)S(=O)(=O)c1ccc(N)cc1
inactive: all assays above
